Laboratory results taken from ChEMBL document CHEMBL4513216, “Probing the Open Global Health Chemical Diversity Library for Multistage-Active Starting Points for Next-Generation Antimalarials” (ACS Infect Dis, 2020).
Screen size: about 69,000 compounds; about 8,600 (12%) showed an effect of 50% or more. This is one part of a sample in which strong results are shown more often than they occur.

The compounds below were run on Plasmodium berghei (assay: Screen against P. berghei liver stage (PbLuc), transformed with Luciferase, at 10uM). Settings: tested at 10 uM.
Type: functional, HepG2

Row | Compound | INHIBITION
1 | Cc1nc[nH]c1CN(Cc1ccc(F)cc1)C1CC(C)(C)NC(C)(C)C1 | 42.4%
2 | O=c1ccn([C@H]2CCN(Cc3ncc[nH]3)CC[C@@H]2O)c(=O)[nH]1 | 24.4%
3 | Cc1nc(C)n(C2CCCN(C(=O)Cc3csc(C(C)C)n3)C2)n1 (stereo unspecified) | 26.4%
4 | Cc1ccc(CN2CCOC3(CCCN(C(=O)c4ccco4)C3)C2)s1 (stereo unspecified) | 28.5%
5 | CCc1ncc(CN2CCc3nc4sc(C)cc4c(=O)n3CC2)cn1 | 13%
6 | CC(C)c1noc(CCCC(=O)N2CCN(Cc3ccccn3)CC2)n1 | 40%
7 | Cc1ccc(C(=O)N2C[C@H](OCC3CCOCC3)[C@H]3OCCC[C@H]32)o1 | -33.9%
8 | CCn1cnnc1C1CCN(C(=O)c2cnc3ccccc3n2)CC1 | 21.3%
9 | CCc1nc(C2CCCN2C(=O)c2cnns2)no1 (stereo unspecified) | 29.765%
10 | O=c1occ(CN2CCCCCC2)c(O)c1CN1CCCCCC1 | 25.8%
11 | Cc1nccc(N[C@H]2CN(CCC(=O)NC3CCCC3)C[C@@H]2C2CC2)n1 | 26.5%
12 | CC(c1cccnc1)N1CCN(CCO)CC1 (stereo unspecified) | 60%
13 | Cc1cccc(CN(Cc2ccccn2)S(=O)(=O)N(C)C)c1 | -1.38%
14 | CSC(C)C(=O)N1CCCN(c2ncccc2C#N)CC1 (stereo unspecified) | 1.78%
15 | c1cncc(-c2nnc([C@H]3CCN(CC4CCCCC4)C3)o2)c1 | 55.9%
16 | CCC1=NN2C(=N)C(=Cc3cccn3-c3ccc(Cl)cc3)C(=O)N=C2S1 | 76.7%
17 | CCOCCOC(C)C(=O)NCc1cn2cc(Br)ccc2n1 (stereo unspecified) | -27.6%
18 | COc1ccc2c(c1)OCC(Cc1ccc(CN)cn1)C2 (stereo unspecified) | -45.5%
19 | O=C(CCNCc1cccc(O)c1)N1CCc2sccc2C1 | 81.2%
20 | Cc1ccc(C(=O)N2CC[C@]3(C[C@@H](OCc4ccccn4)CO3)C2)nc1 | 35.7%
21 | CC1CCN(S(=O)(=O)N2Cc3ccccc3C[C@H]2C(N)=O)CC1 | 43.2%
22 | c1cncc(-n2cnnc2CCCN2CCOCC2)c1 | 3.69%

Row | Compound | INHIBITION
23 | COC(=O)[C@H](CC(C)C)NC(=O)c1snnc1-c1ccc(OC)cc1 | 24.1%
24 | Cc1cc(C)cc(NC(=O)CC2CN(Cc3ccccc3)CCO2)c1 (stereo unspecified) | -10.9%
25 | Cc1ccc(-n2c(SCC(=O)O)nnc2-c2ccccc2)cc1 | -12.9%
26 | Cc1cnn(CCC(=O)N2CCCC(c3cc(C)[nH]n3)C2)c1 (stereo unspecified) | 45.7%
27 | Cc1cc(CN2CCN(CC(O)c3ccc4c(c3)OCO4)CC2)no1 (stereo unspecified) | -1.14%
28 | CC(C)(C)c1cc(NC(=O)CN2CCc3cncnc3C2)on1 | -9.76%
29 | COc1ccc(CN(C)C(=O)CSc2nnc(N)s2)c(OC)c1OC | 18.9%
30 | c1ccc(-c2ccc(C3CNCCO3)nc2)cc1 (stereo unspecified) | 84%
31 | Cc1nn(C)cc1C1=NS(=O)(=O)N(C)C(C(=O)Nc2ccc(Br)cc2)=C1 | 82.4%
32 | CNC(=O)c1ccc(C2CN(C(=O)c3scnc3C)CCO2)nc1 (stereo unspecified) | -5.71%
33 | CCS(=O)(=O)N1CCCn2nnc(CNC(C)=O)c2C1 | 52.1%
34 | CC(C)N1CCC(c2cccc(C(=O)N(C)C)n2)CC1 | -7.66%
35 | O=C(Nc1ccccc1)C1=CC2(CCNCC2)c2ccccc21 | 48.2%
36 | Cc1nc(CN2CCCC2Cn2cncn2)nc2ccccc12 (stereo unspecified) | 5.7%
37 | CN1CCN(Cc2cccnc2)C(=O)C12CCN(CC1CCOC1)CC2 (stereo unspecified) | 29.4%
38 | Cc1cc(C)c(N(CC(O)CNCc2ccco2)S(C)(=O)=O)c(C)c1 (stereo unspecified) | 9.96%
39 | COCC(C)(C#N)NC(=O)COc1ccccc1 (stereo unspecified) | 66.7%
40 | Cc1cccc(N2CC[C@@H]3[C@@H](CO[C@H]3CNC(=O)c3ccco3)C2)n1 | -44.2%
41 | CC(C)c1nc(C2CCCN(C(=O)CCn3ccnc3)C2)no1 (stereo unspecified) | 56.1%
42 | Cc1ccc(NC(=O)c2ncc(C(N)=O)cc2Cl)cc1F | -10.8%
43 | O=C(C1CCCO1)N1CCCC2(CCN(c3cccnc3)CC2)C1 (stereo unspecified) | 29.5%
44 | COCCN1CCC2(CCCN(Cc3ccoc3)C2)C1=O (stereo unspecified) | 8.74%

Row | Compound | INHIBITION
45 | COc1cc(N2C[C@H](C(=O)NCC3CC3)[C@@H]3CCO[C@@H]3C2)ncn1 | -29.3%
46 | O=C(c1ccncc1)N1CCN(Cc2cccnc2)c2ncccc2C1 | 7.53%
47 | CS(=O)(=O)NCc1cc(=O)n2c(n1)CN(CC1CC1)CCC2 | 37.6%
48 | CSC(C)C(=O)N1CCCN(Cc2nccn2C)CC1 (stereo unspecified) | -5.25%
49 | NS(=O)(=O)CCNC(=O)C1(c2ccc(Br)cc2)CC1 | -8.19%
50 | O=C(CCCN1CCCCC1)N1CCC(c2nnc[nH]2)CC1 | -7.53%
51 | CCN1C[C@H]2CCN(C(=O)Nc3ccccc3C)CC[C@H]2S1(=O)=O | 50.6%
52 | CC(C)c1ccc(OCCC(=O)N2CCCC(C(N)=O)C2)cc1 (stereo unspecified) | 4.18%
53 | Cc1nc(CCN(C)C(=O)CCNC(=O)c2ccccc2F)no1 | 43.9%
54 | CN(CCc1ccccc1)Cc1c(C2CCNCC2)[nH]c2ncccc12 | 58.95%
55 | Cc1nn(C)cc1C(=O)N1CCCC(c2nccn2CC2CCC2)C1 (stereo unspecified) | 14.1%
56 | Cc1ccc(-c2nc(CC(=O)N3CCCC(NC(=O)C(C)C)C3)cs2)o1 (stereo unspecified) | 51.7%
57 | O=C1CC2(CCN(c3nccc(-c4cc(C(=O)O)ccn4)n3)CC2)CN1 | 64.9%
58 | COc1cc(CNCC(C)O)cc(Cl)c1OCc1ccc(C)cc1 (stereo unspecified) | 52.2%
59 | O=C(NCC1Cn2nnc(-c3cccc(F)c3)c2CO1)c1ccc[nH]1 (stereo unspecified) | 9.63%
60 | CCc1csc(C2CCCN(C(=O)c3ccco3)C2)n1 (stereo unspecified) | 19.6%
61 | O=C(NC[C@H]1C[C@@H]2CCN1C[C@@H]2CN1CCCCC1)Nc1ccsc1 | 33.2%
62 | CC(=O)N(Cc1ncc(C)o1)C1CCN(Cc2nccn2C)C1 (stereo unspecified) | 11.45%
63 | Cc1noc(OCCOc2ccc(C#N)cc2)n1 | 18.6%
64 | CNC(=O)[C@@H]1C[C@H]2CN(Cc3c(C)noc3C)C[C@H]2N1C(C)C | 83.8%
65 | Cc1cccc(CNc2ccc(C(=O)N3CCC(CO)CC3)cc2)c1 | 38.3%
66 | CCc1cnc2c(c1NCc1ccc(OC)cc1)c(=O)n(C)c(=O)n2C | 67.6%
